# Experimental data taken from publication PMC7862700, “An all-to-all approach to the identification of sequence-specific readers for epigenetic DNA modifications on cytosine”.
# Legend:
# Test in all cases: DAPPL (digital affinity profiling via proximity ligation, sequencing); 10 mM Tris-HCl pH 7.5, 50 mM NaCl, 1 mM DTT, 4% glycerol, room temperature, 30 min; GST-TFs on glutathione beads, 16-mer random dsDNA library, 0.1% formaldehyde crosslink after washing; high values mean tight binding
# FLI1 = biological target: T1, FLI1 (Homo sapiens, UniProt Q01543 1-452); conditions: protein: recombinant; tags: N-terminal GST; dsDNA, one strand shown
# T1 sequence: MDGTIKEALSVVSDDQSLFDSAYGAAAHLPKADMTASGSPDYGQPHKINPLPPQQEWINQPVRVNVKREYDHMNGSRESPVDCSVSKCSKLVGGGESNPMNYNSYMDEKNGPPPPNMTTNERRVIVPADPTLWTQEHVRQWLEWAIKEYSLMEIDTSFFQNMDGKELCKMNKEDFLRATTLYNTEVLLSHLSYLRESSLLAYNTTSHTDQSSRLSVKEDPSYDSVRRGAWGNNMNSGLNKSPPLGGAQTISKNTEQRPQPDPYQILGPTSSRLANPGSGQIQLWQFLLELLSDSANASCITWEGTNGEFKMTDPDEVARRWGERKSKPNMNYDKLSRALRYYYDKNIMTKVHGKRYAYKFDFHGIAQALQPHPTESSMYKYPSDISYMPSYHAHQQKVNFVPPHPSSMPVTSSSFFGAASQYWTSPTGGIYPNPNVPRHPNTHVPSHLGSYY
# Procedure, shortened: (§1)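 The binding signal reported is, for every hexamer, its read frequency for a factor over its read frequency for the tag-only sample. Reads came from pools of yeast-expressed, GST-fused human transcription factors on glutathione beads, barcoded with DNA and mixed with that sample, which were incubated with 200 nmole of a random double-stranded 16-mer DNA library in Tris/NaCl/DTT/glycerol buffer at room temperature for 30 min. After washing, the pools were crosslinked with 0.1% formaldehyde, proximity-ligated with BsaI/T4 ligase for 1 h at 37 °C, PCR-amplified and sequenced on an Illumina NextSeq500.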
# ELK1 = biological target: T2, ELK1 (Homo sapiens, UniProt P19419 1-428); conditions: protein: recombinant; tags: N-terminal GST; dsDNA, one strand shown
# T2 sequence: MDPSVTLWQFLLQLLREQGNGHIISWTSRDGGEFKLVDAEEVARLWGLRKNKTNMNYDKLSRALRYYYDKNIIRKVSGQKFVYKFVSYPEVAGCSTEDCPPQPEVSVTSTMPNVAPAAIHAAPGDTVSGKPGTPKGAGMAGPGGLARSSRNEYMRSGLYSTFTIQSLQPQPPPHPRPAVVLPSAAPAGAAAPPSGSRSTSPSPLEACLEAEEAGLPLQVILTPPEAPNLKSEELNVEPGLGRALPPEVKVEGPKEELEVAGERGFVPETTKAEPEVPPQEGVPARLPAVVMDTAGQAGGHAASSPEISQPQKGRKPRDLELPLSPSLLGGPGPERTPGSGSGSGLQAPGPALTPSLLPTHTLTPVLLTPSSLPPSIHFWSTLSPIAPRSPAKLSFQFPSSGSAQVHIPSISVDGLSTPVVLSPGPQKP
# Procedure, shortened: as §1
# GABPA = biological target: T3, GABPA (Homo sapiens, UniProt Q06546 1-454); conditions: protein: recombinant; tags: N-terminal GST; dsDNA, one strand shown
# T3 sequence: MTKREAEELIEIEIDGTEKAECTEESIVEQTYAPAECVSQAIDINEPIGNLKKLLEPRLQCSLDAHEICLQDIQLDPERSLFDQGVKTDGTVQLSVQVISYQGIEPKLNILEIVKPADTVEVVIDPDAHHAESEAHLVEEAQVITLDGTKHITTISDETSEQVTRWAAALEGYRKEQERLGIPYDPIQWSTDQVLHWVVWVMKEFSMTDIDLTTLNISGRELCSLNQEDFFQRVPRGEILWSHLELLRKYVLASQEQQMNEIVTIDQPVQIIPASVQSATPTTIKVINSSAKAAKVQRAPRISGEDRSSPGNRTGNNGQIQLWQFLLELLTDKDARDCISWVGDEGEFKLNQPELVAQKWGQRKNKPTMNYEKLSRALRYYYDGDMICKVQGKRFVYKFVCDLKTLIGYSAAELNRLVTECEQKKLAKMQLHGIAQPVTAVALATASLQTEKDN
# Procedure, shortened: as §1
# ERG = biological target: T4, ERG (Homo sapiens, UniProt P11308 1-479); conditions: protein: recombinant; tags: N-terminal GST; dsDNA, one strand shown
# T4 sequence: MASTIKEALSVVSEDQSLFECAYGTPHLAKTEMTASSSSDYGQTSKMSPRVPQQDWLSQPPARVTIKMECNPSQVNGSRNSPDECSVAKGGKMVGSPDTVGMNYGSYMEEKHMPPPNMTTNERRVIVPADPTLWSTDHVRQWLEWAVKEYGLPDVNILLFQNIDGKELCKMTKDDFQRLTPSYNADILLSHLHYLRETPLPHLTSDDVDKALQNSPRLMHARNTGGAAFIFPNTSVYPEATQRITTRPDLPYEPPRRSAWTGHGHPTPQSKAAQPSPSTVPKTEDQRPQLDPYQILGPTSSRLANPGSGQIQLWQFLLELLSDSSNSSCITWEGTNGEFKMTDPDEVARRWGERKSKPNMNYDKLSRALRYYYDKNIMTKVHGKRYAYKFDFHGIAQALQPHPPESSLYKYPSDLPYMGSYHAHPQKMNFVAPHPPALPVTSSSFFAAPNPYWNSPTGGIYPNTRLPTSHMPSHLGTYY
# Procedure, shortened: as §1
# ELF1 = ELF1 (Homo sapiens, UniProt P32519 1-619); conditions: protein: recombinant; tags: N-terminal GST; dsDNA, one strand shown
# Procedure, shortened: as §1
# EHF = biological target: T5, EHF (Homo sapiens, UniProt Q9NZC4 1-300); conditions: protein: recombinant; tags: N-terminal GST; dsDNA, one strand shown
# T5 sequence: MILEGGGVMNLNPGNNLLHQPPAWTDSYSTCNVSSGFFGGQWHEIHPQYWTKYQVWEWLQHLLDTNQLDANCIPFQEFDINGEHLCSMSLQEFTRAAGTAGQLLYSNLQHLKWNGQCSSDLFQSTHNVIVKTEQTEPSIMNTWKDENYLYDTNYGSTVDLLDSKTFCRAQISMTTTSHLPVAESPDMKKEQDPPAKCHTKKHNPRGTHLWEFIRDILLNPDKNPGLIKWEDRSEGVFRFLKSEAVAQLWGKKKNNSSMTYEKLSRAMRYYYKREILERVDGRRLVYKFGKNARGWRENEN
# Procedure, shortened: as §1
# SPI1 = SPI1 (Homo sapiens, UniProt P17947 1-270); conditions: protein: recombinant; tags: N-terminal GST; dsDNA, one strand shown
# Procedure, shortened: as §1
# SPIB = SPIB (Homo sapiens, UniProt Q01892 1-262); conditions: protein: recombinant; tags: N-terminal GST; dsDNA, one strand shown
# Procedure, shortened: as §1
# ELK3 = biological target: T6, ELK3 (Homo sapiens, UniProt P41970 1-407); conditions: protein: recombinant; tags: N-terminal GST; dsDNA, one strand shown
# T6 sequence: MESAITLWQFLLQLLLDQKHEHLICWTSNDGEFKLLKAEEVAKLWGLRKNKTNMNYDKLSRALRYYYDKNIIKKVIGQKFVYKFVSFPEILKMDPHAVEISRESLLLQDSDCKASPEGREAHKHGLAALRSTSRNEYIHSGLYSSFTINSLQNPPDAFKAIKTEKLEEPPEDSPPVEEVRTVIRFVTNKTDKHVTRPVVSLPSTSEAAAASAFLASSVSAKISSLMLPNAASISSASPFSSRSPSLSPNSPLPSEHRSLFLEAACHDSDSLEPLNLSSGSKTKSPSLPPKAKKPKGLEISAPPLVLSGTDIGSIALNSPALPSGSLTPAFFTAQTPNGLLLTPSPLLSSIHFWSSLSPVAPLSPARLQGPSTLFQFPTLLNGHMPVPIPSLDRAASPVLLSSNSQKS
# Procedure, shortened: as §1
# FEV = biological target: T7, FEV (Homo sapiens, UniProt Q99581 1-238); conditions: protein: recombinant; tags: N-terminal GST; dsDNA, one strand shown
# T7 sequence: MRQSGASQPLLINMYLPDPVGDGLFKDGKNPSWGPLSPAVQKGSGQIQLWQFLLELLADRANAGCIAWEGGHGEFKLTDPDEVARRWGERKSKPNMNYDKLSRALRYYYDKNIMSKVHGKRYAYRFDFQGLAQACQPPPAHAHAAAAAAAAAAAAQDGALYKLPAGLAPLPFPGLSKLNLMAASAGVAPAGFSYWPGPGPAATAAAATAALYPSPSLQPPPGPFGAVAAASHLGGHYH
# Procedure, shortened: as §1
# ETV5 = ETV5 (Homo sapiens, UniProt P41161 1-510); conditions: protein: recombinant; tags: N-terminal GST; dsDNA, one strand shown
# Procedure, shortened: as §1
# HSF1 = HSF1 (Homo sapiens, UniProt Q00613 1-529); conditions: protein: recombinant; tags: N-terminal GST; chain copies: 3; dsDNA, one strand shown
# Procedure, shortened: as §1
# SPIC = biological target: T8, SPIC (Homo sapiens, UniProt Q8N5J4 1-248); conditions: protein: recombinant; tags: N-terminal GST; dsDNA, one strand shown
# T8 sequence: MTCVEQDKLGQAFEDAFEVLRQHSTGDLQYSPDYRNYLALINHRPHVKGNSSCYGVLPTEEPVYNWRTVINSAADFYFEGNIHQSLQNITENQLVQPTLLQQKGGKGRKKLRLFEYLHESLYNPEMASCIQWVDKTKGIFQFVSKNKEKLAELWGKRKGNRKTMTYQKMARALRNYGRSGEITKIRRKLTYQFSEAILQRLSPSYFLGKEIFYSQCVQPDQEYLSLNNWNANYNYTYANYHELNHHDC
# Procedure, shortened: as §1
# ELF4 = ELF4 (Homo sapiens, UniProt Q99607 1-663); conditions: protein: recombinant; tags: N-terminal GST; dsDNA, one strand shown
# Procedure, shortened: as §1
# ELK4 = biological target: T9, ELK4 (Homo sapiens, UniProt P28324-2 1-405); conditions: protein: recombinant; tags: N-terminal GST; dsDNA, one strand shown
# T9 sequence: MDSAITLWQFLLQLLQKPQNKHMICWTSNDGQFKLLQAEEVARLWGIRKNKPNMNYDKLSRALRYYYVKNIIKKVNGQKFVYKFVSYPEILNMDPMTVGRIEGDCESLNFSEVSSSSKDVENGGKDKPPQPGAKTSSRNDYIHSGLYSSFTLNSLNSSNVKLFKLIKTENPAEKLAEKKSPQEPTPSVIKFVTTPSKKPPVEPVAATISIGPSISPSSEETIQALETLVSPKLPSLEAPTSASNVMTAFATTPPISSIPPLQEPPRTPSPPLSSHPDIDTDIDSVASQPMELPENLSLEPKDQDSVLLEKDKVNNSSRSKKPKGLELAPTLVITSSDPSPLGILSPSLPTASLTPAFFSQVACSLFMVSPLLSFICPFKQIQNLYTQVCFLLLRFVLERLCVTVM
# Procedure, shortened: as §1
# ETV2 = biological target: T10, ETV2 (Homo sapiens, UniProt O00321 1-342); conditions: protein: recombinant; tags: N-terminal GST; dsDNA, one strand shown
# T10 sequence: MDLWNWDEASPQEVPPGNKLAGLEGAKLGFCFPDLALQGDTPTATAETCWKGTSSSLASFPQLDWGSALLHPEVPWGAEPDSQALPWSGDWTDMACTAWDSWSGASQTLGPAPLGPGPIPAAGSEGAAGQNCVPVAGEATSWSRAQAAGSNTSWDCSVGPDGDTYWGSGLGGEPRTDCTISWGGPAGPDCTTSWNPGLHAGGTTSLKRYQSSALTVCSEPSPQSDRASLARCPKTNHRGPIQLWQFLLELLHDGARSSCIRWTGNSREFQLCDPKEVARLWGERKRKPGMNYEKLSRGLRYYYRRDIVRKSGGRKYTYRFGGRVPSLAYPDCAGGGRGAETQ
# Procedure, shortened: as §1
# ELF3 = biological target: T11, ELF3 (Homo sapiens, UniProt P78545 1-371); conditions: protein: recombinant; tags: N-terminal GST; dsDNA, one strand shown
# T11 sequence: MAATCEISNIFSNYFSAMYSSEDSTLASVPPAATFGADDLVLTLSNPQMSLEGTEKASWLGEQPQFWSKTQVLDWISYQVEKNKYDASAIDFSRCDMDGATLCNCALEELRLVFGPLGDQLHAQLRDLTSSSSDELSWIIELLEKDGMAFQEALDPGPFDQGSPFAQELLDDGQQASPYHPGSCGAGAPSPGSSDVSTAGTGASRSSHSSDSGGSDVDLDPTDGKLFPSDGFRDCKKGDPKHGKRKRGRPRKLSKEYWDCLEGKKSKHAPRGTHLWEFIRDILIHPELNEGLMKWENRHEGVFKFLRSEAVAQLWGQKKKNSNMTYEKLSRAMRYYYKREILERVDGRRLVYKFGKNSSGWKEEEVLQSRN
# Procedure, shortened: as §1
# ETV1 = ETV1 (Homo sapiens, UniProt P50549 1-477); conditions: protein: recombinant; tags: N-terminal GST; dsDNA, one strand shown
# Procedure, shortened: as §1
# Sequence of ETV1 (P50549 whole entry): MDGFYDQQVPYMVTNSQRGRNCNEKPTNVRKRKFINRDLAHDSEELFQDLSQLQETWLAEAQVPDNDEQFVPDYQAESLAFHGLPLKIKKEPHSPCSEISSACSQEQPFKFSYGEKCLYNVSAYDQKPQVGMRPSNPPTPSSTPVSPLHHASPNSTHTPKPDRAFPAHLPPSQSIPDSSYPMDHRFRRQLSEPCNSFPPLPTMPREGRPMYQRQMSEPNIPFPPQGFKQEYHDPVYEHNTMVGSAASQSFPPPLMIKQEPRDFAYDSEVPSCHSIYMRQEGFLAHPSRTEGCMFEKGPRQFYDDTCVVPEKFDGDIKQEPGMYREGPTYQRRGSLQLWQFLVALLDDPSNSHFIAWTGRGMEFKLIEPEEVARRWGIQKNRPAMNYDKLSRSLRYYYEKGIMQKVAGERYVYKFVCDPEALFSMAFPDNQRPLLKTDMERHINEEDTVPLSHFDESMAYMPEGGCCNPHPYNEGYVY
# Sequence of ETV5 (P41161 whole entry): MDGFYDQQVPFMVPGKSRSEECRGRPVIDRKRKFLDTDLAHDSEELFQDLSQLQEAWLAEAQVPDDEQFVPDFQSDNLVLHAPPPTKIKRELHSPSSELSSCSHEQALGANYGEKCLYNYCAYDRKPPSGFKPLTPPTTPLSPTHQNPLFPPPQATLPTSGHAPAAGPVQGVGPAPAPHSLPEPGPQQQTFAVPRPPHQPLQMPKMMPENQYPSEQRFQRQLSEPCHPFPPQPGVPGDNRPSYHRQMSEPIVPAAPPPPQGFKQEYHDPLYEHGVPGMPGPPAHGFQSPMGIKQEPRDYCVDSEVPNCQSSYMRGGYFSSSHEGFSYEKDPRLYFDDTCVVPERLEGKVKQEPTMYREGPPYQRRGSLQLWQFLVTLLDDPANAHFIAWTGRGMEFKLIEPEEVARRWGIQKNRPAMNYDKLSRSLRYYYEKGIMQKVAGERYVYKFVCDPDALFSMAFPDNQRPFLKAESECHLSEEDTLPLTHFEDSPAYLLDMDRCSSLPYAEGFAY
# Sequence of SPIB (Q01892 whole entry): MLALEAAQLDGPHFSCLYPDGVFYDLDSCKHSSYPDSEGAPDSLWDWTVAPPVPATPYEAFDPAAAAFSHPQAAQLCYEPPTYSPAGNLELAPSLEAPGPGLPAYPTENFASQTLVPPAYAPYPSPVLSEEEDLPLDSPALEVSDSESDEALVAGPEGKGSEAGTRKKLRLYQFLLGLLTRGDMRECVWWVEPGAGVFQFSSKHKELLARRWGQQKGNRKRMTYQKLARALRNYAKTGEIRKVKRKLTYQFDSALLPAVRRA
# Sequence of HSF1 (Q00613 whole entry): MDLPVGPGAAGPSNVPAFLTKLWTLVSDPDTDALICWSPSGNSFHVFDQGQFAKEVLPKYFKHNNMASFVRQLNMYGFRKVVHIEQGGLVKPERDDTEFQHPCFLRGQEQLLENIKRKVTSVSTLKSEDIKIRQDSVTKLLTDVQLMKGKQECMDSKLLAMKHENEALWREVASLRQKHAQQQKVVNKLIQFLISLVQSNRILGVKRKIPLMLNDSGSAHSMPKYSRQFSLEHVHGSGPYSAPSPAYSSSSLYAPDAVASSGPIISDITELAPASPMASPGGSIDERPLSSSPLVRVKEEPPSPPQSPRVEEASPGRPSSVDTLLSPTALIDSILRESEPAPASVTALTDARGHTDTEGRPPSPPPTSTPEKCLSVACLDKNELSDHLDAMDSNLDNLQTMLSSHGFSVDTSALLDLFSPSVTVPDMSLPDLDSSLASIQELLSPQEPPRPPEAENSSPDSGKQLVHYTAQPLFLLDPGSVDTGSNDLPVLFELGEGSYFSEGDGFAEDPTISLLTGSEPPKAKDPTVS
# Sequence of ELF1 (P32519 whole entry): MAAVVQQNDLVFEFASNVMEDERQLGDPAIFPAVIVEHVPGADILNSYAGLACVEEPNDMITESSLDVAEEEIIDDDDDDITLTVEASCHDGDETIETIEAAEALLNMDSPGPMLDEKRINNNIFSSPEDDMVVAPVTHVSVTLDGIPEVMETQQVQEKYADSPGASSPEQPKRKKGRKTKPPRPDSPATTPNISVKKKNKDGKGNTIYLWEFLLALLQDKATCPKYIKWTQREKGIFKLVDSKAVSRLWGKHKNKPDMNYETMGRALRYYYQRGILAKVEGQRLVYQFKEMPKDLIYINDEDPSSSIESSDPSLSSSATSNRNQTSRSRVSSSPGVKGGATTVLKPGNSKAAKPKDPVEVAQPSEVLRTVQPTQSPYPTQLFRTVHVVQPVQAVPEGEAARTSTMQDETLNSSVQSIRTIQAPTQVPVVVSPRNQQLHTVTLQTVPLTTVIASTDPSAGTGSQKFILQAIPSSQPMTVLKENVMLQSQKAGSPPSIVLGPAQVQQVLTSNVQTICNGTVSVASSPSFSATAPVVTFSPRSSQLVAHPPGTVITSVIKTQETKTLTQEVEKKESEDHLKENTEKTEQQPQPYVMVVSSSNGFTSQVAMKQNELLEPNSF
# Sequence of ELF4 (Q99607 whole entry): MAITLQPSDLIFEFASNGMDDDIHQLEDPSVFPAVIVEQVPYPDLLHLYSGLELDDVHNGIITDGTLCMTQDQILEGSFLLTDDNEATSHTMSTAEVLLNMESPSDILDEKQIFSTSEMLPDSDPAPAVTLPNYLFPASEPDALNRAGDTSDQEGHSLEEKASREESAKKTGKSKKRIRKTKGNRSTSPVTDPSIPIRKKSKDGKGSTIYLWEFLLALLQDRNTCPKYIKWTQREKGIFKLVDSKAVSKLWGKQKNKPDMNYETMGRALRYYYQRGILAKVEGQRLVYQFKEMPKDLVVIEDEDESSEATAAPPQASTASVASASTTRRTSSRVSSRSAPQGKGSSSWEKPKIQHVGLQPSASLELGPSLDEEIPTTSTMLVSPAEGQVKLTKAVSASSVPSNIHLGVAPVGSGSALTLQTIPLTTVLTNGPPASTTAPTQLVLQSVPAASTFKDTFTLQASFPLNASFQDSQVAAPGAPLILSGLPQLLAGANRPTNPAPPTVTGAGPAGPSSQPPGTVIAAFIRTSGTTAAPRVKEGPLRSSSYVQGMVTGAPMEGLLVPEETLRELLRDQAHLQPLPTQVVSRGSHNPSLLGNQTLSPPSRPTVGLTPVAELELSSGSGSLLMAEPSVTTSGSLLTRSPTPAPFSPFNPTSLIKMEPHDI
sequence,measurement,setting,value
CCCTCA,binding signal,FLI1,"1.28 fold enrichment (6-mer frequency, TF over GST control)"
same,binding signal,ELK1,"1.11 fold enrichment (6-mer frequency, TF over GST control)"
same,binding signal,GABPA,"1.18 fold enrichment (6-mer frequency, TF over GST control)"
same,binding signal,ERG,"1.16 fold enrichment (6-mer frequency, TF over GST control)"
same,binding signal,ELF1,"1.19 fold enrichment (6-mer frequency, TF over GST control)"
same,binding signal,EHF,"1.1 fold enrichment (6-mer frequency, TF over GST control)"
same,binding signal,SPI1,"1.12 fold enrichment (6-mer frequency, TF over GST control)"
same,binding signal,SPIB,"1.25 fold enrichment (6-mer frequency, TF over GST control)"
same,binding signal,ELK3,"1.19 fold enrichment (6-mer frequency, TF over GST control)"
same,binding signal,FEV,"1.24 fold enrichment (6-mer frequency, TF over GST control)"
same,binding signal,ETV5,"1.18 fold enrichment (6-mer frequency, TF over GST control)"
same,binding signal,HSF1,"1.03 fold enrichment (6-mer frequency, TF over GST control)"
same,binding signal,SPIC,"1.06 fold enrichment (6-mer frequency, TF over GST control)"
same,binding signal,ELF4,"1.28 fold enrichment (6-mer frequency, TF over GST control)"
same,binding signal,ELK4,"1.11 fold enrichment (6-mer frequency, TF over GST control)"
same,binding signal,ETV2,"1.29 fold enrichment (6-mer frequency, TF over GST control)"
same,binding signal,ELF3,"1.17 fold enrichment (6-mer frequency, TF over GST control)"
same,binding signal,ETV1,"1.19 fold enrichment (6-mer frequency, TF over GST control)"
